Assay results as given in the supplement of paper PMC11732987, “Enantioselective OTUD7B fragment discovery through chemoproteomics screening and high-throughput optimisation” (Communications Chemistry, 2025).

Assays:
Assay in all cases: log2 ratio of Biotin-Ahx-Ub-VS probe labelling (fragment/DMSO); higher = less target engagement (more negative = stronger competition), active = hit call of the paper (q ≤ 0.05, log2 ratio ≤ -1)
Settings in all cases: compound concentration: 200 uM; treatment time: 3 h
USP19 = target: T1, USP19 (UniProt O94966)
T1 sequence (whole entry): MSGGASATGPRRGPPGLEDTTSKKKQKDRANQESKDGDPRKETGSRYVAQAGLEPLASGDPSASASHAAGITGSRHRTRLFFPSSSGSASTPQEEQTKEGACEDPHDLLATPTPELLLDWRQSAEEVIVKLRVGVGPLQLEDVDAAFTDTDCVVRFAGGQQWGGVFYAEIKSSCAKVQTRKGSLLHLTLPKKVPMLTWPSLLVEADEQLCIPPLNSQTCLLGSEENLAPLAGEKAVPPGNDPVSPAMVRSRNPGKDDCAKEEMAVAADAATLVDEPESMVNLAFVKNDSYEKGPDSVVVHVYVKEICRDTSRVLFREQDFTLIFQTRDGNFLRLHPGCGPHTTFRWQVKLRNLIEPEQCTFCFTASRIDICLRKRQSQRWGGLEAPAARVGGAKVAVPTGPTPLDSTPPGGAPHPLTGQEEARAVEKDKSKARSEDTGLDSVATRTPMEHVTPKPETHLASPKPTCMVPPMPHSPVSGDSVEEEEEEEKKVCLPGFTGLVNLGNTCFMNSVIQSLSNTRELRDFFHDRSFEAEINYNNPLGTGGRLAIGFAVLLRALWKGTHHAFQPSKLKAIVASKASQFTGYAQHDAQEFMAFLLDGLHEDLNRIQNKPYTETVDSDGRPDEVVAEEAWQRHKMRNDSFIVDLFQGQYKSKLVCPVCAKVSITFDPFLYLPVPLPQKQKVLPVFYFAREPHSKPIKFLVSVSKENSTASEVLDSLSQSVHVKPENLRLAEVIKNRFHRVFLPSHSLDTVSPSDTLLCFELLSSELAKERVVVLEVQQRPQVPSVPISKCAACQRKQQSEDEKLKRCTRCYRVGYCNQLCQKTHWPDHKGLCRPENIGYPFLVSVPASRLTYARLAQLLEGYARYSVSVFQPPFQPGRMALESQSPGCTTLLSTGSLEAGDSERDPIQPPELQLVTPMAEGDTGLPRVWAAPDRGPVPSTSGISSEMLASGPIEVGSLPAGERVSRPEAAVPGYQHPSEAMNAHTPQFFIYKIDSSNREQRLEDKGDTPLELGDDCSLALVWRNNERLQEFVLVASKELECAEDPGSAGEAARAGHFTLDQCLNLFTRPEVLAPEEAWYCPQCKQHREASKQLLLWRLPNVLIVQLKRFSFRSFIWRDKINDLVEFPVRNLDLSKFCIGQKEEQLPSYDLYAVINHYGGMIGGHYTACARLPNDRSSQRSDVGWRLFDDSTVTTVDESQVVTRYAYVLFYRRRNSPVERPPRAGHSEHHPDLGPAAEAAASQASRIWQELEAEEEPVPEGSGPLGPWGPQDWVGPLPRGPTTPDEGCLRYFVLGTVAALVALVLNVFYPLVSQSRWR
Method in brief: (§1)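 Each value is an average log2 ratio of fragment to vehicle, tested by unpaired t-test. The underlying Spectronaut label-free quantities were global-median-normalised, and only proteins with ≥2 unique peptides were included. Triplicate HEK293T lysate samples (495 µg) were exposed to fragment at 200 µM or vehicle for 3 h, then to Biotin-Ahx-Ub-VS at 0.5 µM final for 1 h, before NeutrAvidin enrichment of labelled DUBs, LysC and trypsin digestion, and diaPASEF LC-MS/MS.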

USP24 = USP24 (UniProt Q9UPU5)
USP24, sequence (Q9UPU5 whole entry): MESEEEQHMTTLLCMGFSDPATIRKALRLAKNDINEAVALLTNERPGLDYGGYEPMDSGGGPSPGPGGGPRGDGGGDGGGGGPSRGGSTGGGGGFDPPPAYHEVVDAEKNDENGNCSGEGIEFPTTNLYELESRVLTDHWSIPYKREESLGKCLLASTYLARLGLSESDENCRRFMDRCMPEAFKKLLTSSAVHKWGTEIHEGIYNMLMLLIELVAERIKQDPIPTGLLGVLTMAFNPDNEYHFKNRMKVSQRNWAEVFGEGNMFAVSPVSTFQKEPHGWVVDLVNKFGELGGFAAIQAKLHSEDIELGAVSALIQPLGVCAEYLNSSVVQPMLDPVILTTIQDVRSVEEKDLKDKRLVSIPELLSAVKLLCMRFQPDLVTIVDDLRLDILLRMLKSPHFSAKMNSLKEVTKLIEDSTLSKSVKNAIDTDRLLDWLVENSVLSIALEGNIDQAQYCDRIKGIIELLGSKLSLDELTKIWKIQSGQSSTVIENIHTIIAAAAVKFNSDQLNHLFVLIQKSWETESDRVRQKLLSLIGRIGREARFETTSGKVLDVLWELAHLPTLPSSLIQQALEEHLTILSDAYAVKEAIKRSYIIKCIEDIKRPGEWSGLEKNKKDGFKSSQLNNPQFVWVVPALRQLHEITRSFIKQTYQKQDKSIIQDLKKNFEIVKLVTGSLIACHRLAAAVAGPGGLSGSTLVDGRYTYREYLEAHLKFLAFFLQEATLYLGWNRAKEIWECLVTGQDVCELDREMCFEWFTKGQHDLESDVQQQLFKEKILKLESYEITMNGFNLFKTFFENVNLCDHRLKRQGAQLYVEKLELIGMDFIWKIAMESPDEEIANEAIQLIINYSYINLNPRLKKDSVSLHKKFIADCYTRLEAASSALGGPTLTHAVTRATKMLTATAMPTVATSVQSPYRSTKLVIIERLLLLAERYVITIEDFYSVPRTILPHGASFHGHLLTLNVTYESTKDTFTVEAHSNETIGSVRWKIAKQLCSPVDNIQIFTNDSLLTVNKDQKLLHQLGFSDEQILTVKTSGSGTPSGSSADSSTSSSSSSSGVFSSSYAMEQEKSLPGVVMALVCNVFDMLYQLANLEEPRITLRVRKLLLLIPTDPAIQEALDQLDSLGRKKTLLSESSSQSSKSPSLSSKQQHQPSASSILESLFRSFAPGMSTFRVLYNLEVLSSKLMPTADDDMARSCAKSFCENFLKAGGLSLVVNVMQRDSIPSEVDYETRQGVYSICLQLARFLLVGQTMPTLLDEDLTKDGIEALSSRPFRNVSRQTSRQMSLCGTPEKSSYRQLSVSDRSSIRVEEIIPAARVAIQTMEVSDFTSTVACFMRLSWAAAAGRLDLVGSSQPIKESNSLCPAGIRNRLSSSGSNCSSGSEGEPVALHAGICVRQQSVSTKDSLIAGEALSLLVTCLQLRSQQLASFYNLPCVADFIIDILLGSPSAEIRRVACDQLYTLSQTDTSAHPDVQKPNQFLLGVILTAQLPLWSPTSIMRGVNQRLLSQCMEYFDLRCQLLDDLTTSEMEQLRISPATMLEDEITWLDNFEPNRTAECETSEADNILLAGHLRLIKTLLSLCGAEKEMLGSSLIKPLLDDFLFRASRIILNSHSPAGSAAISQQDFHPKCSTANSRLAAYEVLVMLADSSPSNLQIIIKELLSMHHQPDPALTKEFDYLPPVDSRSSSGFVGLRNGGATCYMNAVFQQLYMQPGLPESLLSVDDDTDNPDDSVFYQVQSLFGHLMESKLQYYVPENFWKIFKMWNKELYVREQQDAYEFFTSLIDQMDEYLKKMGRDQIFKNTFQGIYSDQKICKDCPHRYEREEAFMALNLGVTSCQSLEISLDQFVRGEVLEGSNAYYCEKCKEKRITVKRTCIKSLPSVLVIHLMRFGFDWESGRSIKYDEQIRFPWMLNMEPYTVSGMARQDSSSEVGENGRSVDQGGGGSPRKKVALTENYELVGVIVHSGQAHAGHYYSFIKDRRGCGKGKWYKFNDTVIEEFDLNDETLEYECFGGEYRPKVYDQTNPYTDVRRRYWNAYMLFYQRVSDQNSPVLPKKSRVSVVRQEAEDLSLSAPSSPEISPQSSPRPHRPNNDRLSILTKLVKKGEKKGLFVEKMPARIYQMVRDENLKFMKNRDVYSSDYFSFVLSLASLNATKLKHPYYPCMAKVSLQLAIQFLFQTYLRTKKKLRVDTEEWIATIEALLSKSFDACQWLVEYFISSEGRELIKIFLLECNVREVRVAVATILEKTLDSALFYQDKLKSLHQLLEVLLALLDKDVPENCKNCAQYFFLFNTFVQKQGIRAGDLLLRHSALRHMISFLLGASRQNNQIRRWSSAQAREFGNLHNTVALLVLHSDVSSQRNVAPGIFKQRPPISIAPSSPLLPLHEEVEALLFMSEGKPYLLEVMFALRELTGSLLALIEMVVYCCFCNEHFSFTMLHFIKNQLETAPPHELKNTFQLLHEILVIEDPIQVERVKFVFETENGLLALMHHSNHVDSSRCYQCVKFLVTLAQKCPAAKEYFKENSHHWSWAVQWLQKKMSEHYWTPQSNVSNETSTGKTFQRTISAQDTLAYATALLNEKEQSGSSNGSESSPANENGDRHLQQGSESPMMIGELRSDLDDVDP
Method in brief: as §1

USP25 = target: T2, USP25 (UniProt Q9UHP3)
T2 sequence (whole entry): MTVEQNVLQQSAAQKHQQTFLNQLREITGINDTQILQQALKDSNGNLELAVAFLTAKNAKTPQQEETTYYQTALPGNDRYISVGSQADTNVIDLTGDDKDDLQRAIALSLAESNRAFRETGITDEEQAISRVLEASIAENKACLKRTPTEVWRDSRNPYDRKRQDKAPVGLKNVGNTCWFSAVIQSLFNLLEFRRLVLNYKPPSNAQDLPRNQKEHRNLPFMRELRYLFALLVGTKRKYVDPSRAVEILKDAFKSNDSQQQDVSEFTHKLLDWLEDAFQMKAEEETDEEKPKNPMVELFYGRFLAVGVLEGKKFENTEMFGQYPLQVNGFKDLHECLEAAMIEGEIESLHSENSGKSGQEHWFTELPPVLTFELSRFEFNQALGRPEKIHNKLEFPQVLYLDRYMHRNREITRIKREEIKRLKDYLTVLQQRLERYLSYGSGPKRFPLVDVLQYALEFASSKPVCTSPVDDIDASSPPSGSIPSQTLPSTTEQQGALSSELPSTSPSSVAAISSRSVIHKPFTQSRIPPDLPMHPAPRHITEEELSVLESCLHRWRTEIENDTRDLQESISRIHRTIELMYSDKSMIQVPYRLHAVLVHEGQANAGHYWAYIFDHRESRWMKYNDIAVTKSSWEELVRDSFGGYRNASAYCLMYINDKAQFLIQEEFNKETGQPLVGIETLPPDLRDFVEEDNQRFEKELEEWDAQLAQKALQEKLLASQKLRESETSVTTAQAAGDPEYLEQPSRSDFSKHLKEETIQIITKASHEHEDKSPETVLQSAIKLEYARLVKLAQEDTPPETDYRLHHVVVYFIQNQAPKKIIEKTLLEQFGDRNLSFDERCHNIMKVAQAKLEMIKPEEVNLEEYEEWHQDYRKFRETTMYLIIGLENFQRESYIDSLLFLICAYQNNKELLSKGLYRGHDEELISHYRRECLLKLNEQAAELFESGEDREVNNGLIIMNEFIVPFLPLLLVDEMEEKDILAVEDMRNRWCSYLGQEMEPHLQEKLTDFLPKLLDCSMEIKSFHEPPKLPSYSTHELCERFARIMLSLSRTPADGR
Method in brief: as §1

USP28 = target: T3, USP28 (UniProt Q96RU2)
T3 sequence (whole entry): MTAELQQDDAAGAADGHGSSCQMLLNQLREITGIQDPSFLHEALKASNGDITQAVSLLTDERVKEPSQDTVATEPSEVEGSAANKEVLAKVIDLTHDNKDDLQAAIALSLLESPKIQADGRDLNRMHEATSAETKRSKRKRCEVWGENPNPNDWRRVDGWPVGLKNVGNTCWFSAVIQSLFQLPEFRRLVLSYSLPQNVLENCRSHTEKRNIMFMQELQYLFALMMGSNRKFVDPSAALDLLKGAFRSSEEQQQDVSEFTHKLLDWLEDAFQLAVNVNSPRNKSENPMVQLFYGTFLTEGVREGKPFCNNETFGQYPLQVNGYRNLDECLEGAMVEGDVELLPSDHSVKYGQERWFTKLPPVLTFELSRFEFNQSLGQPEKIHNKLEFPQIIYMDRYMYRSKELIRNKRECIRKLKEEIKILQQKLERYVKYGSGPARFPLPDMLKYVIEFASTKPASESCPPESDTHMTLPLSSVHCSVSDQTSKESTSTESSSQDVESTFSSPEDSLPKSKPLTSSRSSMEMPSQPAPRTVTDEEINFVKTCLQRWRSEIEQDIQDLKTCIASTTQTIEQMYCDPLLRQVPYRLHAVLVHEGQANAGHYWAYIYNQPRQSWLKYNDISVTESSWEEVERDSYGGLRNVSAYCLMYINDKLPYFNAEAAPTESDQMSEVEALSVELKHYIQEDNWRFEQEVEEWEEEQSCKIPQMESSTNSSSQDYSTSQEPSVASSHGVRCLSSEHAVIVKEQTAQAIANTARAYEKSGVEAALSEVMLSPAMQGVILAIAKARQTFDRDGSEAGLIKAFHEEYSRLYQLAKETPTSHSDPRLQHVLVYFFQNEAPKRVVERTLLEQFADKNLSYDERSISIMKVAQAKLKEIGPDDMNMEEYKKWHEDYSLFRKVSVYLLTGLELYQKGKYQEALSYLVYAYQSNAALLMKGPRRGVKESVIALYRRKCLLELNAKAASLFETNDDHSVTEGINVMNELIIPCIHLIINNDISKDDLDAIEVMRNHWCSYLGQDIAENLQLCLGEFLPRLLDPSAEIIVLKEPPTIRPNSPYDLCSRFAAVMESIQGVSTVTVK
Method in brief: as §1

Measured: log2 ratio of Biotin-Ahx-Ub-VS probe labelling

O=C(CCl)NCC(=O)N1CCCC1
inactive: USP19 0.114 | USP24 -0.074 | USP25 0.037 | USP28 -0.302
